Reference: PubChem BioAssay AID1466 (National Center for Advancing Translational Sciences (NCATS), 2008)
Hit rate of the full screen: of about 200,000 compounds, about 10 (0.005%) were called active. About 8% were inconclusive and are not listed. Calls follow the shape of the dose curve; as a rule, active = well fitted inhibition curve with a large enough effect; inconclusive = small, poorly fitted or top-dose-only effect, or effect the other way, or another doubt; inactive = no such curve, though single readings can be large or run the other way. Only a sample is shown.

Biological target: Lysosomal alpha-glucosidase (Homo sapiens) (UniProt P10253)
Assay: qHTS Assay for Inhibitors of Human alpha-Glucosidase as a Potential Chaperone Treatment of Pompe Disease;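 also: plate controls were uninhibited enzyme wells for no effect and no-enzyme background for full effect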
Conditions: purified human GAA, 4-MU-alpha-glucoside fluorescence; series mostly up to 76.9 µM; activity change, negative = inhibition: at the top concentration
Summary of the method: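 Endpoint fluorogenic read: 20 min room-temperature reaction of 4 nM human alpha-glucosidase with 400 uM 4-methylumbelliferyl-alpha-D-pyranoside, pH 5.0, quenched with 1M NaOH/1M glycine pH 10. AC50 from Hill modeling.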

Activity change, negative = inhibition, inactive:
COCCCNC(=S)NCCNc1nc2cc(C)c(C)cc2cc1C#N 11.7%
C/[N+]([O-])=C\c1ccc([N+](=O)[O-])o1 -1.29%
COc1ccc(O)c(C(=O)c2cnc3c(c2)c(-c2ccc(F)cc2)c(C#N)c(=O)n3C)c1 2.1%
CN(C)S(=O)(=O)c1ccc(NC(=O)COC(=O)Cn2[nH]c(=O)c3ccccc3c2=O)cc1 -14.6%
Cc1ccc(CN(Cc2cccnc2)C(=S)Nc2cc(Cl)ccc2C)cc1 -3.74%
Cc1ccccc1NCC(=O)N/N=C\c1ccc([N+](=O)[O-])s1 -9.83%
COc1cccc(NC(=O)C(Sc2nnnn2C)c2ccccc2)c1 (configuration not stated) -3.14%
Cc1cc(C(=O)N/N=C\C(Br)=C\c2ccccc2)c(C)o1 -12.8%
COc1ccc(NC(=O)CSc2ncnc3[nH]ncc23)cc1 5.07% [at 15.4 µM]
COc1cc(C(F)(F)F)c(C(=O)N(C)c2ccc(Cl)cc2)cn1 -7.91%
O=C(CP(=O)(c1ccccc1)c1ccccc1)N1CCOCC1 8.31%
S=C(Nc1ccc(Br)cc1Cl)NC1CCN(Cc2ccccc2)CC1 1.66%
CC(NC(=S)Nc1ccc(OC(F)F)cc1)c1ccc(F)cc1 (configuration not stated) -1.9%
CS(=O)(=O)c1ccc2nc(NC(=O)c3ccc(N4CCCC4=O)cc3)sc2c1 -7.6%
CCOCCCNC(=O)C(NC(=O)c1ccccc1O)c1ccccc1 (configuration not stated) -4.04%
O=C(C1CCN(S(=O)(=O)c2ccc(Br)s2)CC1)N1CCN(C2CCCCC2)CC1 -23.2%
Cc1cc(-c2nc(C)c(-c3nnc(SCC(=O)Nc4ccccc4)n3C)s2)no1 3.88% [at 15.4 µM]
CNc1ccc([N+](=O)[O-])cc1C(=O)O -15.9%
CSCC[C@H](NC(=O)NC1CCCC1)C(=O)O -5.49% [at 15.4 µM]
Cc1ccc(-c2cc(C(=O)NN)n[nH]2)o1 -2.87%
Cc1cccc(C)c1NC(=O)C1CCCN1C(=O)OC(C)(C)C (configuration not stated) 1.51%
Cc1ccc(/C=N/NC(=O)CSc2ccccn2)o1 0.179% [at 15.4 µM]
CCCCCCCCCCCCC(NC(C)=O)(C(=O)OCC)C(=O)OCC -6.38%
O=C(NCC1CCCO1)c1cc(-c2ccccc2)nc2ccccc12 (configuration not stated) -10.8% [at 15.4 µM]
FC(F)(F)c1cccc(-c2nc(COc3ccc(Cl)cc3Cl)no2)c1 -4.53%
COc1ccc(N2CCN(C(=O)CNS(=O)(=O)c3ccc(C)c(C)c3)CC2)cc1 -1.52%
C/C(=N\Nc1ncc(Cl)cc1Cl)c1cccs1 4.46%
Cc1onc(C(=O)NN)c1C(=O)N1CCN(C(c2ccccc2)c2ccccc2)CC1 -11.1%
CCOc1ccc2sc(NS(=O)(=O)c3ccc(N)cc3)nc2c1 -7.28%
CCn1c(SCc2ccccc2)nc2c(c1=O)SCC2 0.321%
Nc1ccccc1Sc1cc(Cl)nnc1Cl 3.88%
Cc1cccc(CSc2nc3c(c(=O)n2C)SCC3)c1 -3.07%
